Assay outcomes: PubChem BioAssay, National Center for Advancing Translational Sciences (NCATS)
This is a sample that favours compounds with a hit; in the whole collection about 11% have one here.
CBFb RUNX1 block = inhibitors of human CBF-beta and RUNX1 interaction; Q01196+Q13951; AlphaScreen CBFb-His/RUNX1-biotin binding, biochemical; Potency, µM (highest dose often 59.8 µM), inactives show at the top dose activity, negative = inhibition, usual class: inhibitors; 230,000 tested, under 10 active; AID 1477; also: % of control where 0% means no effect
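AlphaScreen proximity signal reports loss of binding between His-tagged CBF-beta and biotin-labelled RUNX1, each at 30 nM. Proteins are pre-associated for 20 minutes, compounds added for 15 minutes, then beads for 90 minutes, all at ambient temperature.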
ALDH1A1 block = ALDH1A1 (human) enzyme inhibition. P00352. Purified ALDH1A1, NADH fluorescence, propionaldehyde substrate. Potency, µM (highest dose often 75.3 µM), for inactives: at the top dose activity, negative = inhibition, hits mostly inhibitors. 220,000 tested, 7.3% active; active = well fitted inhibition curve with a large enough effect, not every such curve was filed as active; inconclusive = small, poorly fitted or top-dose-only effect, or another doubt; inactive = no such curve, though single readings can be large or run the other way;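 also: potency is read from the fitted curve at half-maximal effect; plate controls were no enzyme wells and a reference inhibitor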
Target sequence (P00352 whole entry, looked up): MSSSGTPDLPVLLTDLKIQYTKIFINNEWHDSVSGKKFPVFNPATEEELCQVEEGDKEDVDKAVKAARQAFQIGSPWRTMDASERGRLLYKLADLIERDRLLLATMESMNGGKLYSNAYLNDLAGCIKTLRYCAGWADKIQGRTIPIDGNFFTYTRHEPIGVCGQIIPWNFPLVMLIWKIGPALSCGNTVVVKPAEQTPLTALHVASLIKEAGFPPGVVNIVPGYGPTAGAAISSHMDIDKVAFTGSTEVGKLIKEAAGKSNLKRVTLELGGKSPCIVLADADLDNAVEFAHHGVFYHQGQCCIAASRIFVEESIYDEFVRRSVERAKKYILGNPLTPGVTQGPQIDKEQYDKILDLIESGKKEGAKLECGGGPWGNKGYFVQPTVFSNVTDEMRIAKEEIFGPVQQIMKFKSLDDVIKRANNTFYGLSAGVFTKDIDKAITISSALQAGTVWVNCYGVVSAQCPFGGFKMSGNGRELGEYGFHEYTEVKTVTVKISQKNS
HTT ATP protect = protects HTT-Q103 PC12 cells, measured by ATP; PC12 HTT-Q103 induced, cytoprotection, ATP luminescence, 40 h; Potency, µM (doses to about 56.4 µM), for the others: cytoprotection (ATP increase), hits mostly activators; 230,000 tested, 0.14% active; AID 1471; also: potency is read from the fitted curve at half-maximal effect; % of control where 0% means no effect; nearly all actives have a fitted effect of over 45% in size
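Compounds added alongside 100 nM tebufenozide, which induces toxic Q103 huntingtin exon 1-GFP in stable PC12 cells; surviving cells quantified by luminescent ATP measurement. Medium: phenol red-free DMEM, 5% equine and 5% calf serum.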
HttQ103 aggreg = reduces HttQ103-GFP aggregates in PC12 cells; PC12 HttQ103-GFP aggregates, Acumen cytometry, 40 h; Potency, µM (doses to about 46.1 µM), inactives show at the highest dose activity change, negative = inhibition, usual class: inhibitors; 220,000 tested, 1.1% active; AID 1688; also: potency is read from the fitted curve at half-maximal effect; % is scaled to controls: 0 for no effect and ±100 for the full control effect; nearly all actives have a fitted effect of over 60% in size
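Ecdysone-promoter PC12 model expressing HTT exon 1 Q103 fused to GFP, induced by tebufenozide at 100 nM final. Compounds titrated; aggregates sized 1–25 µm scored on a 488 nm laser cytometer.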
HPGD block = HPGD (human) dehydrogenase inhibition; purified HPGD, NADH fluorescence kinetic, PGE2 substrate; 150,000 tested, 4.3% active; Potency, µM, for inactives: at the top dose activity change, negative = inhibition, most hits filed as inhibitors; P15428; active = well fitted inhibition curve with a large enough effect, not every such curve was filed as active; inconclusive = small, poorly fitted or top-dose-only effect, or another doubt; inactive = no such curve, though single readings can be large or run the other way; also: potency is read from the fitted curve at half-maximal effect; % is scaled to controls: 0 for no effect and ±100 for the full control effect
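NADH formation kinetics: reaction with 30 uM PGE2 and 1 mM NAD+ (final), 20 nM enzyme, Tris-HCl pH 8 with Tween 20, after 15 min compound preincubation at room temperature. Fluorescence change, last versus first of five reads.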
PNC inhibitor = blocks assembly of the perinucleolar compartment. AID 2417. PC3M PTB-GFP, PNC prevalence imaging, 16 h; stronger effect = lower value. activity change (PNC), negative = inhibition, % at 10 µM. 140,000 tested, 3.1% active;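 active = readout at or below -70, meaning at least 70% loss of cells showing the perinucleolar compartment, a nuclear body marking cancer cells; inconclusive = readout between -30 and a set limit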;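 also: plate controls were DMSO wells for no effect and camptothecin positive control wells for full effect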
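Read-out is percentage of cells bearing a perinucleolar compartment, from automated 20x imaging of fixed, Hoechst-stained PC3M PTB-GFP cells. Cells were seeded 4 h, then exposed 16 h to compound (23 nl of library stock) in duplicate plates.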
* marks the source's active call; other numbers are inactive results; ? = inconclusive; . = no result given; [ ] = remark or other dose. Unless noted, calls follow the shape of the dose curve; as a rule, active = well fitted curve in the direction sought with a large enough effect; inconclusive = small, poorly fitted or top-dose-only effect, or another doubt; inactive = no such curve, though single readings can be large; an effect the other way counts as inactive or inconclusive.

SMILES	CBFb RUNX1 block	ALDH1A1 block	HTT ATP protect	HttQ103 aggreg	HPGD block	PNC inhibitor
CCOC(=O)c1ccc(NC(=O)CC2Sc3ncnn3C2=O)cc1 (centres undefined)	4.5%	1µM*	13.6%[10 µM]	9.5%	15.8µM*	?
CC1(C)C(=O)C=C[C@@]2(C)C1C=C[C@@]1(C)C2CC[C@@]2(C)C(c3ccoc3)OC(=O)C3OC312 (some centres undefined)	1.8%	-8.8%	-4.7%	.	1.0%	.
O=C(Cc1ccc(Cl)cc1)Nc1ccc(N2CCN(C(=O)c3ccco3)CC2)c(Cl)c1	-5.5%	?	-4.2%[0.074 µM]	10µM*	-21.3%	-1.5
CN(C)c1ncc2nc(-c3ccccc3)c(=O)n(C[C@H]3CCCO3)c2n1	.	?	1.5%	.	.	.
CC(Cc1ccc(O)c(O)c1)C(C)Cc1ccc(O)c(O)c1 (centres undefined)	?	28.2µM*	?	-13.7%	12.6µM*	.
COc1ccc(C(=O)C2CCN(C(=O)c3ccc(C)cc3)CC2)cc1	4.8%	5.01µM*	-17.3%	-28.4%	-6.1%	6.7
S=c1[nH]nc(Cc2ccccc2)n1-c1cccc2ccccc12	-1.2%	?	.	-2.0%	15.8µM*	14.4
COc1cc(/C=N/NC(N)=S)ccc1OCC(=O)Nc1ccc(C)cc1	7.5%	25.1µM*	12.8%[10 µM]	-3.0%	-8.4%	38.3
C=CCn1c(SCC(=O)c2cccs2)nc2sc(C)cc2c1=O	-0.7%	11.2µM*	-37.0%	-7.8%	?	-17.9
COC(=O)c1sc(=S)n(Cc2ccccc2)c1C	7.9%	8.91µM*	-13.2%[10 µM]	-7.8%[9.22 µM]	.	.
COc1ccc(S(=O)(=O)N(C)C)cc1NC(=O)COC(=O)CC1CCCC1	-9.6%	?	-44.7%	7.0%	.	.
COc1ccc(-c2ccc(Nc3ccc(C(=O)N4CCOCC4)cc3)nn2)cc1OC	14.0%	0.0%	0.2%[1.9 µM]	22.9%	17.8µM*	-2.1
CC1=CC[C@@]2(CO)COC(c3ccccc3O)C1C2 (some centres undefined)	-5.8%	?	-16.4%	.	-0.4%	.
Cc1onc(-c2ccccc2Cl)c1C(=O)O/N=C(\N)c1ccc([N+](=O)[O-])o1	-22.0%	12.6µM*	?	10.1%[9.22 µM]	.	.
Cc1ccc(C#N)cc1	1.7%[21.7 µM]	31.6µM*	-7.2%	.	2.6%	.
Cn1c(=O)[nH]c(=O)c2c1nc(N1CCC(Cc3ccccc3)CC1)n2Cc1ccccc1	-3.4%	10µM*	-7.1%	?	-19.6%	24.0
CC(C)CC(NC(=O)OC(C)(C)C)c1cn([C@@H](CCC(=O)OC(C)(C)C)C(=O)N2CCN(C(=O)OC(C)(C)C)CC2)nn1 (some centres undefined)	18.4%	0.6%	-10.5%[10 µM]	-1.2%[9.22 µM]	.	.
CCOc1ccc(N2C(=O)CC(N3CCc4ccccc43)C2=O)cc1 (centres undefined)	-6.5%	-7.0%	-11.6%	18.1%	-9.2%	13.4
COc1ccccc1S(=O)Cc1ccc(C(=O)O)o1 (centres undefined)	7.4%	?	-0.1%[0.074 µM]	6.9%	-1.8%	1.4
CCCN1Cc2cccc(C(=O)NCc3ccc4c(c3)OCO4)c2C1=O	2.2%	14.1µM*	24.9%	-13.1%	-9.2%	?
Cc1ccc(C(=O)C[n+]2cc(Br)cc(Br)c2)cc1	-8.5%	?	3.0%[10 µM]	-16.1%[9.22 µM]	.	.
Cc1c(F)c(N2CCNC(C)C2)cc2c1c(=O)c(C(=O)O)cn2C1CC1 (centres undefined)	.	.	0.8%	12.0%	.	.
COc1cc(/C=C/C(=O)c2ccc(NS(=O)(=O)c3ccc(C)cc3)cc2)ccc1OC(F)F	-11.9%	-1.5%	18.5%[10 µM]	5.9%	15.8µM*	-28.2
CN(c1ccccc1)S(=O)(=O)c1cccc(NC(=O)c2ccncc2)c1	1.0%	.	16.1%[10 µM]	-14.2%[9.22 µM]	.	.
CCCCOn1c(C)c(C(C)=O)c2c3no[n+]([O-])c3ccc21	-2.1%	2.2%	-12.9%	-18.3%	.	.
CCN(CC)CCCNc1nc2ccccc2[nH]1	3.7%	6.3%	15.3%[10 µM]	-5.0%	-1.8%	-22.5
COCCN1Cc2cccc(C(=O)NC(C)c3cccs3)c2C1=O (centres undefined)	1.0%	?	3.7%	-3.0%	-7.5%	32.8
O=C1C2C3C=CC(C3)C2C(=O)N1c1ccc2c(c1)OCO2 (centres undefined)	5.0%	?	-35.0%	-25.2%	-19.0%	-12.9
N#C/C(=C\c1cccc(Oc2ccccc2)c1)C(=O)N1CCOCC1	6.8%	-1.1%	2.5%[10 µM]	-13.6%[9.22 µM]	.	.
